High-throughput results deposited in PubChem by National Center for Advancing Translational Sciences (NCATS).
Pol kappa inh – inhibitors of human DNA polymerase kappa; Q9UBT6; purified Pol kappa, fluorescent DNA synthesis assay, 10 min; Potency, µM (titrated, usually from 107 µM), for the others: at the top dose activity, negative = inhibition, most hits filed as inhibitors; 400,000 compounds, 0.53% hits; AID 588579; also: % is scaled to controls: 0 for no effect and ±100 for the full control effect
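First, compounds were pin-transferred onto 10 nM Pol kappa. After 15 min at room temperature, substrate was added to 50 nM final. Fluorescence was then measured kinetically at 0 and 10 min.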
POLI inh – blocks human DNA polymerase iota activity | 390,000 compounds, 1% hits | AID 588590 | Q9UNA4 | Potency, µM (top dose mostly 115 µM), for inactives: at the top dose activity, negative = inhibition, most hits filed as inhibitors | Pol iota fluorescent replication assay, 10 min
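Fluorescent replication assay read twice, at 0 min and 10 min after adding 50 nM (final) substrate. Enzyme (10 nM) and compounds were first incubated 15 min at room temperature; enzyme-free buffer wells were negative controls.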
POLH inh – DNA polymerase eta (human) inhibition; Q9Y253; recombinant Pol eta, fluorescent DNA replication assay; Potency, µM (highest dose often 114 µM), for inactives: top-dose activity change, negative = inhibition, usual class: inhibitors; 390,000 compounds, 1.2% hits; AID 588591; also: % is scaled to controls: 0 for no effect and ±100 for the full control effect
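Fluorescent replication assay: 50 nM final substrate added after a 15 min room-temperature compound preincubation with 10 nM enzyme. Signal taken at 0 min and again at 10 min.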
FEN1 inhibitor – blocks human flap endonuclease 1. Potency, µM (top dose mostly 114 µM), without a hit: at the highest dose activity change, negative = inhibition, usual class: inhibitors. Recombinant FEN1 flap cleavage, fluorescence, 15 min. 390,000 compounds, 0.35% hits. P39748; also: % is scaled to controls: 0 for no effect and ±100 for the full control effect; nearly all actives have a fitted effect of over 65% in size
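With each library titrated from low to high concentration, compounds met 10 nM FEN1 for 15 min at room temperature before 50 nM substrate was added; readings at 0 and 15 min fed four-parameter Hill curve fits.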
WRN inhibitor – blocks human WRN helicase; Potency, µM (top dose mostly 114 µM), without a hit: at the highest dose activity change, negative = inhibition, hits mostly inhibitors; Q14191; 360,000 compounds, 0.46% hits; WRN helicase unwinding, fluorescent forked duplex, kinetic; also: % is scaled to controls: 0 for no effect and ±100 for the full control effect; nearly all actives have a fitted effect of over 55% in size
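WRN at 20 nM final was preincubated with compound for 15 min at room temperature; reaction started with 100 nM forked duplex oligonucleotide carrying fluorophore and quencher plus 2 mM ATP (final). Unwinding followed kinetically by red fluorescence (ex 525/em 598 nm).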
POLB inh – inhibitors of human DNA polymerase beta; P06746; Pol beta primer extension/strand displacement, fluorescence kinetic; Potency, µM (titrated, usually from 114 µM), for the others: at the highest dose activity change, negative = inhibition, usual class: inhibitors; 340,000 compounds, 1.3% hits; also: % is scaled to controls: 0 for no effect and ±100 for the full control effect
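Homogeneous kinetic assay of primer extension and strand displacement by 10 nM Pol beta, preincubated 15 min at room temperature with compound before 50 nM substrate (final) was added. Read at 0 and 10 min; four-parameter Hill fit.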
The depositor's hits bear a star; ? = inconclusive; . = not tested or not shown; ! = not active in a repeat; [ ] = another dose, or the depositor's remark. Sampled rows, rich in hits. Any-hit rate of the full collection: about 2.4%. Calls follow the shape of the dose curve; as a rule, active = well fitted curve in the direction sought with a large enough effect; inconclusive = small, poorly fitted or top-dose-only effect, or another doubt; inactive = no such curve, though single readings can be large; an effect the other way counts as inactive or inconclusive. Potency is read from the fitted curve at half-maximal effect.

SMILES	Pol kappa inh	POLI inh	POLH inh	FEN1 inhibitor	WRN inhibitor	POLB inh
Fc1ccc(NCc2ccccc2-c2nnc(-c3ccccc3Cl)o2)cc1Cl	-5%	50%	-25%	5%	.	4%
Cc1ccc(NC(=O)c2ccc(Nc3c([N+](=O)[O-])cc([N+](=O)[O-])cc3[N+](=O)[O-])cc2)cc1	-32%	20µM*	?	-21%	?	?
CCn1c(SCC(=O)NCc2cccs2)nnc1-c1cccs1	-5%	8%	-5%	5%	-4%	-7%
Cc1ccc2nc(Cl)c(C3CC(c4cccs4)=NN3C(=O)CCCC(=O)O)cc2c1 (configuration not stated)	0%	?	-6%	0%	3%	-10%
CSc1nc(NCCOCCO)c2sc3nc(-c4ccco4)c4c(c3c2n1)CCC4	-1%	12%	-13%	2%	-13%	3.5µM*
Cn1c(N)c(C(=O)COC(=O)C2Cc3ccccc3CN2S(C)(=O)=O)c(=O)n(C)c1=O (configuration not stated)	.	.	13µM*	.	?	.
N#Cc1ccsc1NC(=O)COC(=O)c1ccc(Br)o1	-42%	25µM*	?	?	-24%	.
COc1cccc(CNc2sc3c(c2C(=O)Nc2ccc(OC)cc2OC)CCC3)c1	-9%[60.1 µM]	14%	-8%	-3%	.	-1%
Cc1[nH][nH]c(=O)c1C(c1ccc(Br)cc1)c1c(C)[nH][nH]c1=O	-4%	?	-5%	5%	2%	-24%
CCC(=O)Nc1cc2c3c(c1)CCN3C(=O)CC2	79µM*	?	8%	-17%	4%	38%
COc1ccc(CCN2C(=O)/C(=C\c3ccco3)SC2=S)cc1OC	-7%	?	-19%	-7%	1%	28µM*
CC(=O)c1cccc(NC(=O)COc2ccccc2C(=O)Nc2ccccc2)c1	-28%	44%	.	-34%	.	.
CCCCn1c(=O)c2[nH]c(C34CC5CC(CC3C5)C4)nc2n(CCCO)c1=O	2%[60.1 µM]	.	.	.	.	.
Cc1ccc2nc(-c3ccc(C)c(NC(=O)COc4ccccc4Cl)c3)oc2c1	12%	29%	.	2%	.	.
CC(C)CN1CCC(=O)N([C@H](COc2ccccc2)Cc2ccccc2)CC1	-17%	89µM*!	-11%	-1%	-7%[11.6 µM]	7%
CCOc1cc(C2Nc3cccc4cccc(c34)N2)ccc1O	-8%	?	79µM*	?	-9%	1%
COc1ccc(OC)c(/C=N/NC(=O)c2ccc3nc[nH]c3c2)c1	-11%	2%	-20%	15%	10%	-7%
CNc1nc(-c2ccccc2)[n+](-c2ccc(C)cc2)s1	-5%	115%	-22%	3%	50µM*	25%[57.1 µM]
COC(=O)CSc1nc(-c2ccccc2)cc(-c2ccco2)c1C#N	-29%	38%	0%	-18%	-3%	28µM*
Cc1cccn2c(=O)c3cc(C(=O)NCCC4=CCCCC4)n(C)c3nc12	-3%	28%	-1%	15%	-3%	-1%
O=C(O)CCc1ccc(-c2cccs2)n1Cc1ccco1	-8%	?	?	-2%	-4%[11.6 µM]	50µM*
Cc1ccc(C)n1-c1ccc(-c2ccn[nH]2)cc1	0%	86%	-12%	-3%	-11%	22µM*
O=C(COC(=O)c1cc(Cl)cc(Cl)c1)NCc1ccco1	?	?	56µM*	-12%	-3%[11.6 µM]	.
O=C(CN1C(=O)NC2(CCOc3ccccc32)C1=O)c1ccc[nH]1 (configuration not stated)	-19%	40µM*	?	18%	-10%	.
Cc1nc(N2CCCC2)ncc1C(=O)N1CCN(c2ccc(Cl)cc2)CC1	2%[60.1 µM]	-3%	.	4%	.	1%
O=C(CCCN1C(=O)/C(=C\c2ccccc2)SC1=S)N1CCOCC1	-16%	10%	-5%	-15%	-35%	.
